Drawing on PubChem BioAssay, this text covers composite z-score and z-score for six compounds.

Active and inactive are the calls of the source.

For assay [1], the system named is Plasmodium falciparum Sir2 (PF13_0152, Sir2A). The assay is described as follows: Plasmodium falciparum Sir2A binding compounds – biochemical, small-molecule microarray, 635 nm fluorescence, primary screen (AID 1098).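 Further: score merges spot fluorescence intensity with its signal-to-noise ratio.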 As to conditions: fluorescence 635 nm, higher = more signal.
Assay [2] can be described thus: probe aDKK1 binding to arrayed compounds – biochemical, biotinylated probe, 635/667 nm fluorescence, primary screen (AID 1099).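 Further: score merges 667nm spot fluorescence with signal to noise across triplicate slides.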 As to conditions: small-molecule microarray, higher = more signal.
Assay [3] is described as follows: probe aCHRDL2 binding to arrayed compounds – biochemical, biotinylated probe, 635/667 nm fluorescence, primary screen (AID 1100). The settings on record: small-molecule microarray, higher = more signal.
Assay [4] is described as follows: change in splice reporter luminescence, either direction, cell-based, HEK293, spliceosome inhibition project, primary screen (AID 1101).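 Further: HEK293 cells carrying a splicing-competent luciferase reporter gene; test concentration not given here.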 The settings on record: HEK293 splicing luciferase reporter, 24 h, higher = more signal, called active from +8 up or from −8 down. (A reporter such as luciferase makes a cellular process visible.)
Assay [5] deals with Fibroblast growth factor 10 (Homo sapiens) (UniProt O15520). Description: compounds binding fibroblast growth factor 10 – biochemical, small-molecule microarray, 635 nm fluorescence, primary screen (AID 1102). As to conditions: FGF10 binding, fluorescence 635 nm, higher = more signal.
Assay [6] relates to glycogen synthase kinase-3 (GSK3A per assay name; protocol says GSK3B). Description: compounds binding glycogen synthase kinase-3 – biochemical, small-molecule microarray, 635 nm fluorescence, GSK3A, primary screen (AID 1103). Further: the record names both GSK3A and GSK3B. As to conditions: fluorescence 635 nm, higher = more signal.
The target in assay [7] is Epidermal growth factor receptor (Homo sapiens) (UniProt P00533). Description: compounds binding epidermal growth factor receptor – biochemical, small-molecule microarray, 635 nm fluorescence, primary screen (AID 1104).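 Further: score merges 667 nm emission intensity with spot signal to noise over triplicate slides.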 As to conditions: EGFR binding, higher = more signal.
Assay [8] deals with Follistatin-related protein 3 (Homo sapiens) (UniProt O95633). The assay is described as follows: compounds binding follistatin-related protein 3 – biochemical, small-molecule microarray, 635 nm fluorescence, primary screen (AID 1105).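 Further: score merges emission near 667 nm and signal to noise per printed spot across three slides.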 As to conditions: FSTL3 binding, higher = more signal.
Assay [9] has as its target Dickkopf-related protein 1 (Homo sapiens) (UniProt O94907). Description: small molecules binding DKK1 protein – biochemical, small-molecule microarray, 635 nm fluorescence scan, primary screen (AID 1106).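 Further: score merges emission near 667 nm with signal to noise over three replicate slides.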 As to conditions: higher = more signal.
The test system of assay [10] is Inhibin beta A chain (activin A). Description: small molecules binding activin A – biochemical, small-molecule microarray, 635 nm fluorescence scan, primary screen (AID 1107).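 Further: mouse activin A protein probed at 4.33 µg/mL on printed slides; score merges bound-protein fluorescence near 667 nm with spot signal-to-noise.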 As to conditions: INHBA, higher = more signal.
Assay [11] has as its system Human papillomavirus type 1a protein E7 (residues 44-93). The assay is described as follows: small molecules binding HPV E7 44-93 – biochemical, small-molecule microarray, residues 44-93, 635 nm fluorescence, primary screen (AID 1108).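 Further: E7 fragment applied at 1 µg/mL in TBST for 1 h at 4 C; score combines spot fluorescence with its signal to noise ratio.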 As to conditions: fluorescence 635 nm, higher = more signal.
A short description of assay [12]: hepatitis C replication reporter changes, two-sided – Huh7 cells, luciferase reporter, HCV replication inhibitor project, primary screen (AID 1109).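 Further: huh7 hepatoma cells harbouring a luciferase neomycin HCV replicon reporter; luciferase luminescence as measure of HCV replicon replication; test concentration not given here.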 The settings on record: Huh7 HCV replicon luciferase reporter, 48 h; higher = more signal.
Assay [13] deals with Left-right determination factor 2 (Homo sapiens) (UniProt O00292). The assay is described as follows: small molecules binding LEFTY2 protein – biochemical, small-molecule microarray, 635 nm fluorescence scan, primary screen (AID 1110). The settings on record: higher = more signal.
Assay [14] addresses Calmodulin-1 (Homo sapiens) (UniProt P0DP23). The assay is described as follows: small molecules binding calmodulin-1 with EGTA – biochemical, small-molecule microarray, Cy5-labelled CALM1, profiling panel (AID 1111).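 Further: labelled calmodulin applied in Tris saline Tween buffer holding calcium plus EGTA and DTT.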 As to conditions: Cy5-CALM1 binding fluorescence, higher = more signal.
Assay [15] has the same target. Description: small molecules binding Ca-loaded calmodulin-1 – biochemical, small-molecule microarray, Cy5-labelled CALM1, plus calcium, artefact control for SMM control-protein annotation, profiling panel (AID 1112).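 Further: score merges spot fluorescence with signal to noise from triplicate slides.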 The settings on record: Cy5-CALM1 binding fluorescence, higher = more signal.
A short description of assay [16]: probe aWnt5a binding to arrayed compounds – biochemical, biotinylated probe, 635/667 nm fluorescence, primary screen (AID 1113).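 Further: score merges 667 nm fluorescence intensity with signal-to-noise per printed feature.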 As to conditions: small-molecule microarray, higher = more signal.
The nature of assay [17]: probe aShh binding to arrayed compounds – biochemical, biotinylated probe, 635/667 nm fluorescence, primary screen (AID 1114).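 Further: probe is biotin-labelled aShh protein from a stem cell growth factor screen; measures binding of labelled protein to compounds printed on the slide; score merges feature fluorescence at 667 nm with signal-to-noise.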 The settings on record: small-molecule microarray, higher = more signal.
The nature of assay [18]: probe aNog binding to arrayed compounds – biochemical, biotinylated probe, 635/667 nm fluorescence, primary screen (AID 1115).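 Further: probe is biotinylated aNog protein used at 0.15 µg/mL for 1 h at 4 C; z-score combines 667 nm fluorescence of each spot with its signal to noise.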 As to conditions: small-molecule microarray, higher = more signal.
The target of assay [19] is Torsin-1A-interacting protein 1 (Homo sapiens) (UniProt Q5JTV8). The assay is described as follows: compound microarray binding of lysate hLAP1 – cell lysate, small-molecule microarray, COS7 lysate, 635/667 nm fluorescence, primary screen (AID 1116). The settings on record: 635 nm fluorescence, higher = more signal.
For assay [20], the target named is Alpha-bungarotoxin (Bungarus multicinctus) (UniProt P60615). The assay is described as follows: compounds binding labelled alpha-BTX control protein – biochemical, small-molecule microarray, Alexa647 label, 635/667 nm fluorescence, artefact control for SMM control protein annotation, profiling panel (AID 1117). The settings on record: alpha-BTX-A647 binding fluorescence, higher = more signal.
Chain of Alpha-bungarotoxin (Bungarus multicinctus) (P60615 whole entry, looked up): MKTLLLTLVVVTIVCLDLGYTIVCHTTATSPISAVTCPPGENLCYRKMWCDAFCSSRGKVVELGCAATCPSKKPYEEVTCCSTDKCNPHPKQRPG

Chain of Follistatin-related protein 3 (Homo sapiens) (O95633 whole entry, looked up): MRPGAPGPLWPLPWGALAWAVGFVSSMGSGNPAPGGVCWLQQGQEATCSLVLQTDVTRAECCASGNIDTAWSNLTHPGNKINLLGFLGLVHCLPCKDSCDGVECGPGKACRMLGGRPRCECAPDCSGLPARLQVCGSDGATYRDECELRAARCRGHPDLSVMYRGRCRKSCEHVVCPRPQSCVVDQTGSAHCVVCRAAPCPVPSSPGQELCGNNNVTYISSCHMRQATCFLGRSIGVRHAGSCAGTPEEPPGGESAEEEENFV
Chain of Dickkopf-related protein 1 (Homo sapiens) (O94907 whole entry, looked up): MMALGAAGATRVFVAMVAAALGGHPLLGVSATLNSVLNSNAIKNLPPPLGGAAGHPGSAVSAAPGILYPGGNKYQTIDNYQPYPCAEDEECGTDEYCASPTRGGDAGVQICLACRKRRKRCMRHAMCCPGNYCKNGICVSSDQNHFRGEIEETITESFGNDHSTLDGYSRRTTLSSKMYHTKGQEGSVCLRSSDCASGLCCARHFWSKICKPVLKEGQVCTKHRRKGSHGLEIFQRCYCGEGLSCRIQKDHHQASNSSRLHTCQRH
Chain of Left-right determination factor 2 (Homo sapiens) (O00292 whole entry, looked up): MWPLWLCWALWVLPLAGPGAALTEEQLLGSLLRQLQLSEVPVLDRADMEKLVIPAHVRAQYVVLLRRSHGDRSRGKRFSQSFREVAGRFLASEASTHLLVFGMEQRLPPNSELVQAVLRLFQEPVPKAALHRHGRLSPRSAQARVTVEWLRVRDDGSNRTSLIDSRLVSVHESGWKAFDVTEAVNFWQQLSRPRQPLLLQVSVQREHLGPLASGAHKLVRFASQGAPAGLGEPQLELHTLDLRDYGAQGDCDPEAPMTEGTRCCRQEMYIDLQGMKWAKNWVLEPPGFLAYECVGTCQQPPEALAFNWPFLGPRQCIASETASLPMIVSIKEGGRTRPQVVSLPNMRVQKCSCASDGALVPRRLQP
Chain of Fibroblast growth factor 10 (Homo sapiens) (O15520 whole entry, looked up): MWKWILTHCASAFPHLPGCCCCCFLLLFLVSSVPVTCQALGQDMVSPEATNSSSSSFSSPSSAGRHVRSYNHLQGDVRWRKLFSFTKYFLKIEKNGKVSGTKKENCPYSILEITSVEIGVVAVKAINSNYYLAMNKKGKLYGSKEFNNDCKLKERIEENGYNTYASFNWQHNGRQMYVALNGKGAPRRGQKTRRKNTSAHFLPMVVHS
Chain of Torsin-1A-interacting protein 1 (Homo sapiens) (Q5JTV8 whole entry, looked up): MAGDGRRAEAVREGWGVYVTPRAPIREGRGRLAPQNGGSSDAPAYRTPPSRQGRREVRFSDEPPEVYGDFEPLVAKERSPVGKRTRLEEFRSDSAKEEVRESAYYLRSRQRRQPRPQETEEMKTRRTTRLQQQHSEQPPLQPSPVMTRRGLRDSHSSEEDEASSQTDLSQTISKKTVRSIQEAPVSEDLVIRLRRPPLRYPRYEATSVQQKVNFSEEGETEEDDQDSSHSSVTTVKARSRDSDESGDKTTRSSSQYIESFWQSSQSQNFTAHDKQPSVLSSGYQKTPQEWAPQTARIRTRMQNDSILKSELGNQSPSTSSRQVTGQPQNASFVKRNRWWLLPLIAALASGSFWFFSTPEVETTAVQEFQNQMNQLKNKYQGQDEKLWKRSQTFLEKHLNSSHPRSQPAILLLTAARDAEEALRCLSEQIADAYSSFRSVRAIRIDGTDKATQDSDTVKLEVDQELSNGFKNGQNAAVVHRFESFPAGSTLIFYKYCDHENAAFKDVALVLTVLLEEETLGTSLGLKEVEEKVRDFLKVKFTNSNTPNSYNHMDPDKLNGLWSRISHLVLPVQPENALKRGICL
Chain of Epidermal growth factor receptor (Homo sapiens) (P00533 whole entry, looked up): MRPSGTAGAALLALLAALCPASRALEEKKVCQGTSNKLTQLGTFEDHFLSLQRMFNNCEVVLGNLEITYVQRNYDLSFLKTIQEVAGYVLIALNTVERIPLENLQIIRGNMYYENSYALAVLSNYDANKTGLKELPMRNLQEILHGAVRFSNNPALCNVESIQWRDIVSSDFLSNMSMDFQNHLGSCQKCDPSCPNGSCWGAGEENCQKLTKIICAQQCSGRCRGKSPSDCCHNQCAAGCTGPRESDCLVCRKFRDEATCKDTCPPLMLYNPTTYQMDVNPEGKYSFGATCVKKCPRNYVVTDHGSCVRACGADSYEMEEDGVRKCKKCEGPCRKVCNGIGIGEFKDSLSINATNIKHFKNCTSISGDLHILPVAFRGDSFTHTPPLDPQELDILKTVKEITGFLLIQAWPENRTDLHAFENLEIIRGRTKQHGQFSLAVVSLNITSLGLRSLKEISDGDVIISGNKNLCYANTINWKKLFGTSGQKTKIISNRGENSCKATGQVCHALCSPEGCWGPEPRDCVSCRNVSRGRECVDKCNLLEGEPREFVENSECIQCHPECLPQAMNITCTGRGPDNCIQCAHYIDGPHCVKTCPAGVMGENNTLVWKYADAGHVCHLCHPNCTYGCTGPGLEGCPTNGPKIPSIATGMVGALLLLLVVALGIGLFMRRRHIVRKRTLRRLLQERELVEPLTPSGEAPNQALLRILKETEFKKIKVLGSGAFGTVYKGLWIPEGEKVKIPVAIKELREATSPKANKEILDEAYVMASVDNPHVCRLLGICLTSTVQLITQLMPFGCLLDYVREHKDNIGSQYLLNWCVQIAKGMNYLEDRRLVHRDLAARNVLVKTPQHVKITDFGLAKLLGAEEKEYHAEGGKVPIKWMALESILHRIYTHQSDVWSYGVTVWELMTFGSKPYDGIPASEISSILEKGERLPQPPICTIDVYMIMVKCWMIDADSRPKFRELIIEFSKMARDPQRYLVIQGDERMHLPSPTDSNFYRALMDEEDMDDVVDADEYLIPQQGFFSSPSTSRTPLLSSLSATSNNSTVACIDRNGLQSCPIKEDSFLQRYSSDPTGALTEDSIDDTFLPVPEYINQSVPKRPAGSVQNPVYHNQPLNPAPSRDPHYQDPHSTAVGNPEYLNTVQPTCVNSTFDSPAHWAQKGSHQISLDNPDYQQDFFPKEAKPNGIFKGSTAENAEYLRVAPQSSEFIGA

For the compound `CN1C(=O)C2C(C1=O)C1C=C(CCCO)C2C(c2cccs2)N1Cc1cc2c(cc1Br)OCO2` (stereo not given), the composite z-score in assay [1] worked out at 0.989; in assay [2], 0.738; in assay [3], 0.377; in assay [5], 0.922; in [6], 1.34; in assay [7], 0.424. Besides, the composite z-score in assay [8] worked out at 1.49; in [9] it was 0.373; in [10], 1.51; in [11], 1.44; in assay [13] it was 0.772; in [14] it was 1.89. In addition, the composite z-score was 0.658 in assay [15]; 0.184 in assay [16]; 0.131 in assay [17]; -0.373 in [18]; 2.29 in assay [19]; 1.7 in assay [20]. In addition, the figures for the z-score in [4] and in [12] were -0.139 (inactive) and -1.22, respectively.

With `C=CC[C@H](OC(=O)Nc1ccc(SC)cc1)c1ccc(OCCO)cc1`, the composite z-score in assay [1] is 0.392; in assay [2], -0.164; in assay [3], 0.799; in assay [5] it was -0.163; in [6] it was -0.989; in assay [7] it was -0.634. Further, the composite z-score in assay [8] is -0.0191; in assay [9], -0.472; in [10], 0.138; in assay [11], -0.833; in assay [13] it was -0.952; in [14], -0.316. In addition, the composite z-score in assay [15] was 0.461; in assay [16] it was -0.0994; in assay [17] it was 0.0188; in [18], 1.48; in assay [19] it was -0.286; in [20], 0.191. In addition, the z-score in assay [4] is -1.69 (inactive); in assay [12], 1.34.

Consider `Cc1ccc([C@H]2C(C(=O)O)=C[C@@H](C(C)(C)C)N2S(=O)(=O)c2ccc(C)cc2)cc1`, for which the composite z-score worked out at 1.03 in assay [1]; 1.05 in [2]; 1.06 in [3]; 1.1 in assay [5]; 1.31 in assay [6]; 0.0496 in assay [7]. Moreover, the composite z-score in assay [8] was 1.17; in [9], -0.591; in [10], 0.265; in assay [11], 1.41; in assay [13] it was 0.326; in [14], 1.94. The composite z-score came out at 0.516 in [15]; 0.058 in assay [16]; 0.348 in [17]; 1.34 in [18]; 1.4 in assay [19]; 1.43 in assay [20]. For the same compound, the z-score was 0.0856 (inactive) in assay [4] and 0.0372 in [12].

With `CC(C)C(=C=CC[C@@H](O)c1cccc(OCCO)c1)C[C@@H](O)COCc1ccccc1`, the composite z-score is 1.04 in [1]; -0.119 in assay [2]; -0.118 in assay [3]; 0.543 in assay [5]; -0.174 in [6]; -0.208 in assay [7]. Besides, the composite z-score in [8] is 0.178; in assay [9], -0.445; in assay [10], 0.198; in assay [11] it was -0.83; in assay [13], 0.136; in assay [14], 0.275. In addition, the composite z-score in assay [15] was 0.265; in assay [16], -0.141; in assay [17], 0.0469; in assay [18], -0.298; in assay [19] it was 0.0535; in [20], 0.0211. Also, the z-score in [4] was -0.952 (inactive); in assay [12] it was -0.0464.

Consider `CC(C)C[C@@H]1NC(=O)CNC(=O)[C@@]23C(=O)N[C@@H](Cc4ccccc4)C2[C@H](C)[C@@]2(C)O[C@H]2C3/C=C/C/C=C\CNC1=O` (stereo not given in full), for which the composite z-score in [1] is 0.15; in assay [2] it was -0.212; in assay [3] it was -0.445; in [5], 0.569; in assay [6], 1.15; in assay [7], 0.366. The composite z-score in [8] is 1.04; in assay [9] it was 0.568; in assay [10], 1.25; in assay [11] it was 1.39; in assay [13], 0.6; in assay [14], -0.263. Moreover, the composite z-score in assay [15] is -0.825; in assay [16], -0.147; in [17], -0.388; in [18], -0.177; in [19] it was 0.625; in assay [20], 0.985. Further, the z-score is 0.426 (inactive) in [4] and -0.275 in [12].

With `NC(=O)N1C(=O)C2C(C1=O)C1C=C(CCCO)C2C(C2CC2)N1Cc1cccc(OC(F)(F)F)c1` (stereo not given), the composite z-score is 1.59 in assay [1]; -0.306 in assay [2]; -0.345 in assay [3]; 0.075 in [5]; -0.186 in assay [6]; -0.595 in [7]. For the same compound, the composite z-score in assay [8] is -0.494; in [9] it was -0.0361; in assay [10], 0.561; in assay [11] it was 0.504; in assay [13], -0.219; in assay [14] it was -0.143. In addition, the composite z-score in assay [15] was 0.2; in assay [16] it was -0.173; in [17] it was -0.138; in assay [18], 0.56; in assay [19], 0.691; in assay [20], -0.187. Besides, the results for the z-score in [4] and in [12] were 0.0948 (inactive) and -1.4, respectively.
